Assay outcomes: PubChem, National Center for Advancing Translational Sciences (NCATS)
In the library only some 5.7% were active in any assay of this set; here they are far more common.
JMJD2E inh – inhibitors of human JMJD2E histone demethylase. JMJD2E catalytic domain, FDH-coupled NADH fluorescence (FDH is formaldehyde dehydrogenase). Potency, µM (highest dose often 57.1 µM), without a hit: top-dose activity change, negative = inhibition, actives largely listed as inhibitors. 1.6% of 230,000 active; active = well fitted inhibition curve with a large enough effect, not every such curve was filed as active; inconclusive = small, poorly fitted or top-dose-only effect, or another doubt; inactive = no such curve, though single readings can be large or run the other way;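 also: potency is read from the fitted curve at half-maximal effect; 0% = wells with enzyme and -100% = buffer wells without enzyme; nearly all actives have a fitted effect of over 50% in size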
BAZ2B block – blocks human BAZ2B; AlphaScreen BAZ2B-H3K14Ac peptide displacement; 4.4% of 360,000 active; Q9UIF8; Potency, µM (top dose mostly 114 µM), without a hit: at the highest dose activity change, negative = inhibition, most hits filed as inhibitors; also: potency is read from the fitted curve at half-maximal effect; % is scaled to controls: 0 for no effect and ±100 for the full control effect; nearly all actives have a fitted effect of over 60% in size
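Inhibition is scored as reduced AlphaScreen emission. The BAZ2B/b-H3(5-23)K14Ac complex (50 nM each) in PBS pH 7.4, 0.01% Tween-20 meets compound (up to 110 uM) for 30 min at RT before bead addition.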
JMJD2A Tudor – inhibitors of human JMJD2A Tudor domain. 4.4% of 390,000 active. O75164. Potency, µM (highest dose often 114 µM), without a hit: top-dose activity change, negative = inhibition, actives largely listed as inhibitors. AID 504339. AlphaScreen JMJD2A-Tudor / H3K4me3 peptide binding; also: potency is read from the fitted curve at half-maximal effect; % is scaled to controls: 0 for no effect and ±100 for the full control effect; nearly all actives have a fitted effect of over 50% in size
PI5P4Ka inh – PI5P4K alpha (human) kinase inhibition. AID 652105. max response, %. 1.2% of 330,000 active. PI5P4Kalpha enzyme, ADP-Glo luminescence, 60 min; active compounds read low. P48426; active = max response of -50% or lower; inconclusive = between -30% and -50%; inactive = -30% or higher; also: value at the top dose of about 77 µM; % is scaled to controls: 0 for no effect and ±100 for the full control effect
Target sequence (P48426 whole entry, looked up): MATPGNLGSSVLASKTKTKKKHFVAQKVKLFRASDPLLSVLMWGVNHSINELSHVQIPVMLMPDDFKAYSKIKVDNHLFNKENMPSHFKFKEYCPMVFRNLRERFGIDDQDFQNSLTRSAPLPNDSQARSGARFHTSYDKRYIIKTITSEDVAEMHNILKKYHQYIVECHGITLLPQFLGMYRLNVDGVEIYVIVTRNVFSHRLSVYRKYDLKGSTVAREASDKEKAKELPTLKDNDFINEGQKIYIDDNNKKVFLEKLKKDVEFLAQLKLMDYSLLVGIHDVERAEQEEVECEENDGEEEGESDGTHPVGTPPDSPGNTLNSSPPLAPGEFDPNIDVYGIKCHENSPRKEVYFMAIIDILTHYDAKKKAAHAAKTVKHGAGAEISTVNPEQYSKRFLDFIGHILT
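ADP-Glo luminescence end-point read after a 60 min room-temperature kinase reaction of PI5P4Kalpha plus substrate, initiated with ATP at 5 microM final. Buffer: 0.038 M HEPES pH 7.4, EGTA, 0.1% CHAPS, 5% DMSO.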
L3MBTL1 block – inhibitors of human L3MBTL1 | Potency, µM (titrated, usually from 57.1 µM), without a hit: at the highest dose activity, negative = inhibition, usual class: inhibitors | 0.66% of 230,000 active | AlphaScreen L3MBTL1–H3K9me1 peptide binding; also: potency is read from the fitted curve at half-maximal effect; % is scaled to controls: 0 for no effect and ±100 for the full control effect; nearly all actives have a fitted effect of over 60% in size
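L3MBTL1 50 nM + b-AHA-H3(1-15)K9me1 75 nM, 30 min RT; compound added, 30 min RT; streptavidin donor/Ni-chelate acceptor beads 10 ug/mL each final, 30 min RT dark; AlphaScreen read.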
HP1b chromo inh – blocks HP1-beta chromodomain binding to methylated histone tails | P83916 | AlphaScreen HP1-beta / biotin-H3K9me3 peptide binding | Potency, µM (titrated, usually from 114 µM), without a hit: at the highest dose activity change, negative = inhibition, actives largely listed as inhibitors | 0.56% of 390,000 active | AID 540317; also: potency is read from the fitted curve at half-maximal effect; nearly all actives have a fitted effect of over 70% in size
Target sequence (P83916 whole entry, looked up): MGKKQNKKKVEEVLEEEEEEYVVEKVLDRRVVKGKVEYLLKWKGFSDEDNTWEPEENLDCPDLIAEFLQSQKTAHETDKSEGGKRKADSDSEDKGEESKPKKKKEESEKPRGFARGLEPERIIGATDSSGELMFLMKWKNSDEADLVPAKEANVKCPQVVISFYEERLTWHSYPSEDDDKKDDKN
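Compound inhibition of the preformed complex between 50 nM HP1-beta and 50 nM biotinylated H3K9me3 peptide was read by AlphaScreen. Buffer was PBS pH 7.4 with 0.01% Tween-20. Incubations ran 30 min at room temperature, with 10 ug/mL donor/acceptor beads.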
* marks the source's active call; other numbers are inactive results; ? = inconclusive; . = no result given; [ ] = dose if it differs, or a comment. Unless noted, calls follow the shape of the dose curve; as a rule, active = well fitted inhibition curve with a large enough effect; inconclusive = small, poorly fitted or top-dose-only effect; inactive = no such curve, though single readings can be large or run the other way.

SMILES	JMJD2E inh	BAZ2B block	JMJD2A Tudor	PI5P4Ka inh	L3MBTL1 block	HP1b chromo inh
O=C1c2ccccc2C(=O)c2c(NCc3cccnc3)cccc21	6%	15%[57.1 µM]	?	-1	-21%	?
CCN(c1ccccc1)S(=O)(=O)c1ccc(Oc2ccc(-n3ccnc3)cc2)nc1	?	?	89µM*	0	-87%	-6%
COc1ccc(OC)c(C(C(=O)NC2CCCCC2)N(Cc2ccco2)C(=O)c2ccccn2)c1 (configuration not stated)	.	-24%	-17%	-7	.	-21%
Cn1c(=O)c2c(n3c4ccccc4nc13)NC(=O)CC2c1cccc(F)c1 (configuration not stated)	.	1%	-1%	.	.	37%
C=CCSc1nccc(-c2nn(-c3ccc(C)cc3)ccc2=O)n1	?	-4%	-17%	6	1%	49%
COc1ccc(/C=c2\s/c(=C\C(=O)C(C)(C)C)[nH]c2=O)cc1O	-5%	?	-27%	-72*	.	20%
Cc1ccc(NC(=O)c2cc(N3C(=O)C=CC3=O)ccc2N2CCOCC2)cc1Cl	-1%	50µM*	20µM*	-76*	-7%	?
COc1ccc(C(=O)NNc2ncnc3c2cnn3-c2cccc(Cl)c2)cc1OC	.	1%	-28%	.	.	41%
NS(=O)(=O)c1ccc(N=Nc2ccc(O)c3ncccc23)cc1	.	3.5µM*	20µM*	-79*	.	?
O=C(COc1ccc(Cl)cc1)Nc1nnc(C2=COCCO2)o1	-6%	20µM*	3.5µM*	-15	.	18%
CC(C)(C)c1ccc(OCc2ccc(C(=O)N/N=C/c3ccc(O)c(O)c3)cc2)cc1	?	32µM*	?	-27	-7%	?
Cc1[nH]c2ccc(C(=O)OC(C)C(=O)NC3(C#N)CCCCC3)cc2c1C (configuration not stated)	.	50µM*	?	0	-5%	4%
COc1cc(C2C(C#N)=C(N)OC3=C2C(=O)CC(C)(C)C3)cc2c1OCO2 (configuration not stated)	.	.	?	-59*	.	1%
O=C1C=C(Nc2ccccc2)c2ccccc2C1=O	-25%	?	-31%	0	?	?
CCN1CCN(C(c2ccc(OC)c(OC)c2)c2nnnn2C(C)(C)C)CC1 (configuration not stated)	-3%	?	-10%[11.4 µM]	3	.	13%
Cc1cccc(C(=O)N2CCc3cc(CNS(=O)(=O)c4ccc(F)c(Cl)c4)ccc32)c1	.	4%	4%	.	.	35%[57 µM]
Cc1[nH]c2ccccc2c1N=Nc1ccccc1F	-2%	40µM*	45µM*	16	.	?
CN(C(=O)COC(=O)CCC1CCCCC1)c1c(N)n(Cc2ccccc2)c(=O)[nH]c1=O	.	-5%	-13%	1	6%	28%
Cc1ccc(NC(=O)CNC(=O)c2ccc(OC(F)F)cc2)cc1S(=O)(=O)N1CCCCCC1	.	.	-11%	0	.	25%
CC(C)C[C@@H](CN)NC(=O)c1nc[nH]c1C(=O)N[C@@H](CC(C)C)C(=O)CNC[C@H](C)NC(=O)c1nc[nH]c1C(=O)N[C@@H](C)C(=O)O	.	.	79µM*	-2	.	50%
CN1CCN(c2ccc(NC(=O)COc3ccc4ccccc4c3)cc2)CC1	.	-18%	-25%	-2	.	12%
OCCCn1c(-c2ccc(F)cc2)csc1=Nc1ccc(F)cc1	.	45µM*	40µM*	.	.	?
Cn1c(=S)c2[nH]c(SCCN)nc2n(C)c1=O	.	.	1.1µM*	-17	.	-14%
COc1ccc(C(=O)Nc2ccc3c(c2)n(C)c(=O)n3C)cc1OC	.	56µM*	-17%	0	.	31%
CCCCCOc1ccccc1CN1C(=O)C(=O)c2cc(C)ccc21	.	6.3µM*	18µM*	.	.	?
SMILES	JMJD2E inh	BAZ2B block	JMJD2A Tudor	PI5P4Ka inh	L3MBTL1 block	HP1b chromo inh
Cc1c(Cl)cccc1NC(=O)C(=O)NCC(c1cccnc1)N1CCN(c2ccccc2)CC1 (configuration not stated)	.	7%	-15%	.	.	35%
COc1ccccc1OCC#CCn1ccnc1	?	18µM*	5.6µM*	-11	-3%	?
N#Cc1ccccc1NC(=S)NC(=O)c1cccs1	.	-13%	-25%	-56*	.	-7%[57 µM]
Cc1ccc(-c2nc3ccccn3c2Nc2ccc3c(c2)OCCO3)o1	.	45µM*	50µM*	.	.	?
CCOc1ccc(NC(=O)c2cc3sc(Cl)cc3n2CC)cc1	.	5%	7%	.	.	41%
COC(=O)C1C(O)C(C)C(O)C(C)(O)/C=C\C=C(/C)C(=O)Nc2c(C)c(OC(C)=O)c3c(c2O)C(=O)C(C)=C2OCOC(=C23)/C(C)=C/C(C)(O)C(O)C(C)C1O (configuration not stated)	3.2µM*	?	-23%	-2	.	-13%
Cn1c(SCC(=O)NC2CCS(=O)(=O)C2)nnc1-c1ccco1 (configuration not stated)	.	-2%	-1%	4	-2%	42%
COc1ccc(Cl)cc1C(=O)NCc1nc(-c2cccc(C)c2)no1	.	4%	-8%	.	.	38%
COc1ccc(N2C(=O)c3ccccc3NC2(C)C)cc1	?	-15%	-9%	-8	.	22%
CCOC(=O)CC(NC(=O)c1cc2cc(Cl)ccc2oc1=O)c1ccc(C)cc1 (configuration not stated)	.	-12%	-6%	.	.	19%
COc1cc2c(cc1OC)CN(Cc1ccccc1)CC2	.	0%	-7%	-10	3%	38%
Cc1cc(F)ccc1NCc1ccncc1	-5%	-10%	-23%	.	0%	22%
CCSc1nccc(-c2nn(-c3ccc(C)cc3)ccc2=O)n1	?	-1%	5%	-3	.	52%
N=C1S/C(=C\c2cn[nH]c2-c2ccc(F)cc2)C(=O)N1c1ccccc1F	-2%	-2%	89µM*	-70*	0%	6%
CCOC(=O)c1cnc(-n2nc(C)cc2C)nc1Nc1ccc(C)cc1	7%	-9%	-22%	16	-5%	40%
COc1cc(NC(=O)C2=C(N3CCOCC3)/C(=C\c3ccc(N(C)C)cc3)CCC2)cc(OC)c1OC	?	40µM*	28µM*	13	-15%	?
COc1ccc(Br)cc1CNC(=O)CN1C(=O)C(c2ccccc2)Oc2cccnc21 (configuration not stated)	.	50µM*	-24%	-16	.	50%
